Reference: PubChem BioAssay (Tox21)
Results filed as inconclusive are left out. A call without a number means that no potency is given here. A number with no mark means an inactive call. Calls of active or inactive are those of the source. The call rests on the fitted dose curve; in most records, active means well fitted cell-killing curve with a large enough effect in the repeat runs; inconclusive means weak or mixed curves, or effect the other way; inactive means flat fitted curve, though single readings scatter.

How the values were obtained:
[1] = cAMP Responsive Elements (CRE) small molecule antagonists, cell-based qHTS assay: qHTS cell viability counter screen (AID 2060913); further: nearly all actives have a fitted effect of over 40% in size
Summary of the method: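 Steps: cells plated and held 18 hrs at 37 C/5% CO2; compounds and NKH477 (0.25 uM final) added; 3 hrs incubation; reporter substrate read; CellTiter-Glo added to measure cytotoxicity by luminescence.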

[2] = cAMP Responsive Elements (CRE) small molecule agonists, cell-based qHTS assay: qHTS cell viability counter screen (AID 2060914);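 further: viability read after 3 h of compound exposure; nearly all actives have a fitted effect of over 50% in size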
Summary of the method: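 Cells are seeded and incubated 18 h, treated with compounds in DMSO for 3 h, read for the bla reporter, then given CellTiter-Glo; luminescence is measured after 30 min at room temperature.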

SMILES	Potency [1]	Potency [2]	viability change, negative = cytotoxic [1]	activity change, negative = cytotoxicity [2]
CC(C)(C)N	inactive	inactive		
C[Si](C)=O			7.47% [at 8.39 µM]	-0.0708% [at 8.39 µM]
C=CCc1cc(S(=O)(=O)c2ccc(O)c(CC=C)c2)ccc1O	inactive	inactive		
O=C(O)c1cc2ccccc2nc1C(=O)O	inactive	inactive		
OCC1CC2CC1C1CCC(CO)C21 (configuration not stated)	inactive	inactive		
CCc1cccc(C)c1N(C(=O)C(=O)O)C(C)COC (configuration not stated)	inactive	inactive		
